Source: the supplement of paper PMC7866885, “A novel bicyclic 2,4-diaminopyrimidine inhibitor of Streptococcus suis dihydrofolate reductase” (PeerJ, 2021)
± gives the standard deviation.

Tested on: Streptococcus suis HE06
Assay: percent growth relative to DMSO control; higher = less growth inhibition
Details: 10 µM; incubation time 18 h
Protocol: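 CLSI broth microdilution: 5x10^4 CFU of Streptococcus suis (strain P1/7 or HE06) incubated with 10 µM Pathogen Box compound in cation-adjusted Mueller Hinton broth, 37 °C, 5% CO2, 18 h. Growth read as OD600 and expressed as percent of the DMSO-treated control (100%); mean ± SD of three independent experiments.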

| Compound | percent growth [%] |
| --- | --- |
| Cc1nc(-c2ccccn2)nc(N2CCC(Cc3ccccc3)C2)c1Cl (stereo not drawn) | 0.933 ± 1.6 |
| CC1=NN(c2nc3ccccc3s2)C(=O)C1Cc1cccc2ccccc12 (stereo not drawn) | 0.762 ± 0.8 |
| c1cncc(NCc2ccc(-c3cc4ccncc4cc3OC3CCNCC3)s2)c1 | 100 ± 18 |
| Clc1ccc(Cl)c(CO[C@H]2CCCC[C@@H]2n2ccnc2)c1 | 26.2 ± 40 |
| Cc1ccc(S(=O)(=O)n2cc(-c3ccnc(N)c3)c3cc(Br)cnc32)cc1 | 95.2 ± 32 |
| Cc1[nH]c2cc(F)cc(F)c2c(=O)c1-c1ccc(Oc2ccc(OC(F)(F)F)cc2)cc1 | 96.3 ± 3.2 |
| CC1CCCCN1C(=O)NCCc1coc(-c2ccc(F)cc2)n1 (stereo not drawn) | 79.5 ± 6.9 |
| COc1ccc(CN2CCOc3ccc(C(C)(O)CN(C)C)cc3C2)cc1C (stereo not drawn) | 103 ± 14 |
| COc1ccc(-c2nnc3ccc(-c4cccc(C(C)C)c4)cn23)cc1OC | 97.1 ± 15 |
| c1ccc(Oc2ccc(-c3cc(CN4CCOCC4)[nH]n3)cc2)cc1 | 90.8 ± 3.9 |
| CN1CCN(c2cc(-c3ccc(F)cc3)nc(-c3ccncc3)n2)CC1 | 83.6 ± 3.7 |
| CC(=O)Oc1ccccc1C(=O)Nc1ncc([N+](=O)[O-])s1 | 42.5 ± 18 |
| O=C(Nc1ccccc1)c1ccc(-c2cc3ccncc3cc2OC2CCNCC2)s1 | 85.8 ± 20 |
| COC(=O)c1c(NC(=O)c2c(F)c(F)c(F)c(F)c2F)sc2c1CCCCC2 | 105 ± 7.8 |
| COc1ccc(Oc2ccc([C@@H](C)N(C)c3ncc4c(N)nc(N)nc4n3)cc2)cc1 | 104 ± 32 |
| CN1CCN(S(=O)(=O)c2ccc(-c3ccc4c(Nc5ncc(Cl)cn5)ccnc4c3)cc2)CC1 | 92.2 ± 8.5 |
| COc1cccc(-n2nnnc2S(C)(=O)=O)c1 | 88.1 ± 9.8 |
| Cc1ccc(-c2nc(CN(Cc3ccccn3)C(C)C)cs2)o1 | 25.7 ± 44 |
| Cc1ccc2nc(C)c(-c3ccn(Cc4ccccc4)n3)n2c1 | 90 ± 35 |

| Compound | percent growth [%] |
| --- | --- |
| O=C(Nc1ccc(N2CCNCC2)nc1)c1oc(-c2ccccc2)nc1C(F)(F)F | 93.7 ± 20 |
| CCCCOC(=O)Nc1cc2nc(C3CCCCC3)[nH]c2cc1N1CCCC1 | 29.6 ± 40 |
| Nc1nccc2ccc(-c3ccc4nccn4c3)cc12 | 85.8 ± 25 |
| FC(F)(F)c1cnc(Sc2nnc(-c3ccncc3)o2)c(Cl)c1 | 94.8 ± 27 |
| CCn1cnc2c(Nc3cc(F)cc(F)c3)nc(C#N)nc21 | 116 ± 30 |
| CC(=O)NCC1CN(c2ccc(-c3ccc(CNCc4cn[nH]n4)cc3)c(F)c2)C(=O)O1 (stereo not drawn) | 0.542 ± 0.94 |
| O=C(C1CCN(c2nnnn2-c2ccccc2)CC1)N1CCc2ccccc2C1 | 86.9 ± 28 |
| c1ccc(Oc2ccc(-c3cc(N4CCOCC4)[nH]n3)cc2)cc1 | 81.2 ± 21 |
| C[C@@H]1[C@H](O)[C@@H](C)/C=C/C=C/C=C/C=C/C=C/C=C/C=C/[C@H](O[C@@H]2O[C@H](C)[C@@H](O)[C@H](N)[C@@H]2O)C[C@@H]2O[C@](O)(C[C@@H](O)C[C@@H](O)[C@H](O)CC[C@@H](O)C[C@@H](O)CC(=O)O[C@H]1C)C[C@H](O)[C@H]2C(=O)O | 97.2 ± 8.6 |
| Cc1cc(C)n(-c2ccc(NC(=O)C3CCN(Cc4cnc(C)s4)CC3)cc2)n1 | 95.3 ± 24 |
| CC(=O)N1CCc2cc3nc(C)cc(C)c3cc21 | 88.4 ± 9.8 |
| c1ccc(-c2cc(N3CCCCC3)c3ccccc3n2)nc1 | 0.646 ± 1.1 |
| Cc1cnc(N2CCN[C@@H](Cc3ccccc3)C2)nc1Oc1ccc(-n2ccnc2)cc1 | 98.9 ± 9.1 |
| Nc1ccc2ncnc(Nc3ccc(OCc4cccc(F)c4)c(Cl)c3)c2c1 | 111 ± 9.4 |
| C[C@H](C(N)=O)N1CCCC[C@@H]1c1ccc(OCc2cccc(F)c2)cc1 | 125 ± 34 |
| CC(C)(C)CN1C(=O)C(c2ccccc2)(c2ccccc2)N=C1N | 46.1 ± 39 |
| CC(C)N=c1cc2n(-c3ccc(Cl)cc3)c3ccccc3nc-2cc1Nc1ccc(Cl)cc1 | 29.6 ± 51 |
| CCS(=O)(=O)N(Cc1ccco1)Cc1cc2ccc(C)cc2nc1O | 90.6 ± 1.9 |
| CCCCN(CCCC)c1c(C#N)cc(S(=O)(=O)Nc2ccccc2)cc1C#N | 86.6 ± 25 |
